For 28 compounds, AC50 and activity, negative = inhibition results are on record in PubChem BioAssay AID1851 (National Center for Advancing Translational Sciences (NCATS), 2009).

The campaign covered roughly 16,000 compounds. About 2,600 (16%) were called active. Another 20% or so got no clear call; they are omitted. Only a sample is shown. A number with no mark means an inactive call. Calls come from the whole dose curve; as a rule, active = well fitted curve in the direction sought with a large enough effect; inconclusive = small, poorly fitted or top-dose-only effect, or effect the other way; inactive = no such curve, though single readings can be large or run the other way.
% is set by controls: 0 for no effect and ±100 for the full control effect.

Sequence of Cytochrome P450 2D6 (Homo sapiens) (P10635 whole entry, looked up): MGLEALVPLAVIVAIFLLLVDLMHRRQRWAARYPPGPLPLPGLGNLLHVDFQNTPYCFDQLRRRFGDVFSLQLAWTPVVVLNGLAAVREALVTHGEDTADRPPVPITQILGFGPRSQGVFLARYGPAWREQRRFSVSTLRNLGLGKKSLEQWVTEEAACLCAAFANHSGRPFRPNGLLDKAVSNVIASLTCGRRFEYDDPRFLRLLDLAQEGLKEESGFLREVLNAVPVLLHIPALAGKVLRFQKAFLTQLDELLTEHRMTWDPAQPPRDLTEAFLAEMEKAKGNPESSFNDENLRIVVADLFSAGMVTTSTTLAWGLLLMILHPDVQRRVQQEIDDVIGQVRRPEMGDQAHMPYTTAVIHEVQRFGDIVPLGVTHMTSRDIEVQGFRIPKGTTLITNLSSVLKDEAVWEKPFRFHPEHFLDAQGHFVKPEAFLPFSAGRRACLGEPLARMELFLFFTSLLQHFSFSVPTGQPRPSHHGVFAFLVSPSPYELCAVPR

The experiment concerns the target Cytochrome P450 2D6 (Homo sapiens) (UniProt P10635). Nature of the experiment: Cytochrome panel assay with activity outcomes. The note with it: recombinant CYP, pro-luciferin dealkylation, luminescence, p450-cyp2d6; series mostly up to 57.1 µM. On the procedure: The P450 gene superfamily is involved in the metabolism and clearance of xenobiotics. This assay used various human CYP P450 isozymes to measure the dealkylation of various pro-luciferin substrates to luciferin. The luciferin is then measured by luminescence after the addition of a luciferase detection reagent. Pro-luciferin substrate concentration in the assay was equal to its KM for its CYP P450 isozyme. Inhibitors and some substrates limit the production of luciferin, and decrease measured luminescence.
NCGC Assay Protocol Summary:
1, Reagent, 2 uL, Isozyme and Pro-Luciferin
2, Library compounds, 23 nl, 40 uM to 0.24 nM dilution series
3, Controls, 23 nl, Isozyme specific inhibitor
4, Reagent, 2 uL, NADPH regeneration solution
5, Incubation time, 60 min, Isozyme specific temperature
6, Reagent, 4ul, Detection reagent
7, Incubation time, 20 min, Isozyme specific temperature
8, Detection, 1 sec, ViewLux luminescent read
The luciferase-based P450-GloTM Screening Systems were obtained from Promega (Madison, WI) for CYP 1A2 (V9770), CYP 2C9 (V9790), CYP2 C19 (V9880), CYP 2D6 (V9890), and CYP 3A4 Luciferin-PPXE (V9910) and were adapted for 1,536-well microplates and an automated protocol. The control compounds furafylline for 1A2 (F124), sulfaphenazole for CYP 2C9 (S0758), ketoconazole for CYP 2C19 (K1003), quinidine for 2D6 (Q3625), and ketoconazole for 3A4 (K1003) were purchased from Sigma Aldrich (St. Louis, MO). Recombinant P450 enzymes were obtained from baculovirus constructs expressed in insect cells (BD/Gentest).
Medium-binding white solid Kalypsys plates used. Mixtures kept on ice. 1A2: 10 nM 1A2, 100 uM Luc-ME, 100 mM KPO4; 2C9: 10 nM 2C9, 100 uM Luc-H, 25 mM KPO4; 2C19: 5 nM 2C19, 10 uM Luc-H EGE, 50 mM KPO4; 2D6: 5 nM 2D6, 30 uM Luc-ME EGE, 100 mM KPO4; 3A4: 10 nM, 25 uM Luc-PPXE. All amounts are reflected in their final concentration, working concentration is 2x.
NADPH regeneration solution: 1.3 mM NADP+, 3.3 mM glucose-6-phosphate, 3.3 mM MgCl2, 0.4 U/mL glucose-6-phosphate dehydrogenase for all isozymes, 200 mM KPO4 for 3A4. Mixture prepared at RT but kept on ice during automated run.
RT incubation in auxilliary plate hotel for 1A2, 2D6, and 3A4; 37C for 2C9 and 2C19.
Keywords: P450, CYP1A2, CYP2C19, CYP2C9, CYP2D6, CYP3A4, Luciferase, MLSMR, MLSCN, NIH Roadmap, qHTS, NCGC
As a reminder, the AC50 is the concentration giving half of the maximal activity seen. As to `COc1ccc(CN2CCN(C(=O)CC(C)C)CC2)c(OC)c1OC`, the AC50 entry was “inactive”.

For the compound `CC(C)(C)c1cc(Br)c(O)c(CN(Cc2cc(C(C)(C)C)cc(Br)c2O)C2CCCCC2)c1`, the AC50 is 200 nM (active).

For `O=S(=O)(c1ccccc1)N1CCC2(CC1)CN(c1ncccn1)C2`, the AC50 entry was “inactive”.

Regarding `N#C/C(=C\N1CCNC1=S)C(=O)c1ccc2ccccc2c1`, the activity, negative = inhibition is -0.81% [at 11.4 µM].

Turning to `Cc1nc(S(=O)(=O)N(C)c2ccccc2)c(C#N)c(C)c1Cl`, the AC50 entry was “inactive”.

Take `Cc1cc(NC(=O)c2ccccc2Cl)no1`: the AC50 result was “inactive”.

With `Nc1cc(=O)[nH]c(SCC(=O)Nc2ccc(S(=O)(=O)N3CCOCC3)cc2)n1`, the AC50 result was “inactive”.

As to `Oc1c(Br)cc(Br)cc1CN(Cc1cc(Br)cc(Br)c1O)C1CCCCC1`, the half-maximal activity concentration (AC50) is 251 nM (active).

Take `O=c1c(-c2cc(F)cc(F)c2)nc2cncnc2n1-c1ccccc1`: the AC50 entry is “inactive”.

As to `CC(CC(=O)O)CC(=O)Nc1ccc(S(N)(=O)=O)cc1` (stereo not drawn), the AC50 result is “inactive”.

In the case of `CCOc1ccc(-c2nnc3ccc(SC)nn23)cc1`, the AC50 entry is “inactive”.

On to `C[C@H]1CC[C@H]2C(=O)N3[C@H](c4ccc(Br)cc4)[C@@H](C)CC[C@H]3C(=O)N2[C@@H]1c1ccc(Br)cc1`, for which the activity, negative = inhibition is -7.03% [at 11.4 µM].

As to `CSc1nc(Oc2ccc(F)cc2)c2ccccc2n1`, the AC50 entry is “inactive”.

Turning to `CC(=O)[C@H]([C@@H](c1ccccc1)N1CCOCC1)N1CCOCC1`, the activity, negative = inhibition is -3.05% [at 11.4 µM].

Turning to `Cc1cc(NC(=O)CN2C(=O)NC(C)(c3ccc(OC(F)F)cc3)C2=O)no1` (stereo not drawn), the AC50 entry is “inactive”.

Consider `Cc1ccc2nc(SCC(=O)c3ccc4c(c3)OCO4)[nH]c2c1`, for which the AC50 was 4470 nM (active).

On to `c1cncc(-c2cccnc2)c1`, for which the AC50 result is “inactive”.

On to `OC[C@H]1NC[C@@H](O)[C@@H](O)[C@H]1O`, for which the AC50 result is “inactive”.

`Oc1c(Br)cc(CN(Cc2cc(Br)c(O)c(Br)c2)C2CCCCC2)cc1Br`: the AC50 is 2510 nM (active).

As for `CCCC[C@@H]1C[C@H]1C(NC(=O)c1ccccc1)c1ccc(-c2ccccc2)cc1` (stereo partly drawn), the AC50 entry is “inactive”.

As to `CC(C)SC(=N)N`, the AC50 result was “inactive”.

Regarding `CCC(=O)c1ccc(OCC(O)CN(CCc2ccccc2)Cc2ccccc2)cc1` (stereo not drawn), the AC50 was 1000 nM (active).

As to `N[C@H](C(=O)O)[C@H](O)C(=O)O`, the AC50 entry was “inactive”.

Consider `O=C(O)CSc1sc(=S)sc1SCC(=O)O`, for which the AC50 entry is “inactive”.

For the compound `COC(=O)Cn1nc(-c2ccccc2)n(-c2ccccc2)c1=S`, the AC50 result was “inactive”.

`COc1cccc(Cn2c(=O)c(-c3cc(F)cc(F)c3)nc3cnc(N(C)C)nc32)c1`: the AC50 result is “inactive”.

Consider `Cc1cc(Nc2ccccc2)nc(N)n1`, for which the AC50 is 11200 nM (active).

`O=C(Nc1ccc(Cl)cc1)OCc1cc(-c2ccccc2Cl)on1`: the AC50 result was “inactive”.
